# Experimental data taken from PubChem BioAssay AID602428 (Sanford-Burnham Center for Chemical Genomics, 2012).
# Out of some 2,500 compounds screened, about 980 (39%) were called active.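 Rule for the calls: active = mean inhibition at 5 µM reaching about 45% (limit read from the data); inactive = the rest.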 A selection follows.
# Test: Gli-SUFU pathway antagonists, confirmation, single concentration, luciferase luminescence, Sufu-KO-LIGHT cells (AID 602428);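 note: plate controls were DMSO-treated cells for no effect and wells lacking cells for full effect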
# Conditions: Gli luciferase reporter, at 5 µM, active compounds read high
row,SMILES,inhibition
1,Cc1cccc(NS(=O)(=O)c2ccc(-c3cnc(C4CC4)o3)cc2)c1,36.7% (inactive)
2,CN(c1ccc2nc3ccccc3c(=O)n2n1)C1CCCCC1,79.3% (active)
3,Cn1c(=O)c2c(nc(NCCc3ccccc3)n2Cc2ccccc2)n(C)c1=O,57.1% (active)
4,COc1cccc2cc(C(N)=O)/c(=N\NC(=O)c3ccccc3)oc12,23.9% (inactive)
5,COc1ccc(NC(=O)[C@H](NC(=O)[C@@H]2Cc3ccccc3CN2)c2ccccc2)cc1,17.9% (inactive)
6,C=CCNC(=S)/N=c1/ccccn1Cc1ccccc1,50.8% (active)
7,CCn1c(SCc2ccccc2)nc2cc(OC)c(OC)cc2c1=O,25.4% (inactive)
8,CC1(C)CC(=O)c2c(n(S(=O)(=O)c3ccccc3)c3ccc(NS(=O)(=O)c4ccccc4)cc23)C1,19.1% (inactive)
9,CC(C)(C)c1ccc(Oc2ccc(N)cc2)cc1,80.1% (active)
10,CC(C)OCC(O)CN1CCN(C(c2ccccc2)c2ccccc2)CC1 (configuration not stated),10.4% (inactive)
11,CN(C)CCSc1nc(N)c2c3c(sc2n1)COC(C)(C)C3,16.1% (inactive)
12,CC(C)C(=O)Nc1nnc(SCC(=O)N2C(C)CCCC2C)s1 (configuration not stated),17.7% (inactive)
13,CCc1c(C)nc2cc(C)[nH]n2c1=O,29.9% (inactive)
14,c1c2c(cc3sc(N4CCCCC4)nc13)OCCO2,34.5% (inactive)
15,CN(NC(=O)c1ccccc1F)c1nc(C(F)(F)F)nc2ccccc12,36.6% (inactive)
16,O=C(C[C@H]1C/C=C\C[C@@H](NC(=O)OCC2c3ccccc3-c3ccccc32)C(=O)O[C@@H](c2ccccc2)CNC1=O)N[C@H](CO)Cc1ccccc1,57.2% (active)
17,CSc1ncccc1C(=O)Nc1nc2ccc(F)cc2s1,79.4% (active)
18,Cc1ccsc1C(=O)OCC(=O)c1cc(C)n(CC2CCCO2)c1C (configuration not stated),85.5% (active)
19,CCN(CCO)C(=S)Nc1cc(C(=O)OC)ccc1C(=O)OC,21.2% (inactive)
20,O=C(c1cc(Cl)cc(Cl)c1)N1CCC(=O)N(C(COCc2ccccc2)Cc2ccccc2)CC1 (configuration not stated),7.41% (inactive)
21,CCOC(=O)c1cnc(Nc2nc3ccccc3o2)nc1CSC(=S)N1CCCCC1,35.3% (inactive)

row,SMILES,inhibition
1,Cc1ccc(C(=O)C[n+]2cc(-c3ccccc3)n3c2CCCCC3)cc1,70.7% (active)
2,CC(C)Oc1ccc(/C=N/NC(=O)c2nnn(-c3nonc3N)c2CN(C)C2CCCCC2)cc1,24.6% (inactive)
3,COc1ccc(Cc2nnc(N/N=C/c3ccccc3O)[nH]c2=O)cc1OC,73.7% (active)
4,Cc1ccc(-c2nc3c(cnn3-c3ccccc3)c(=O)o2)cc1,38.2% (inactive)
5,COc1ccc2nc(SCC(=O)Nc3c(C)cc(C)cc3C)[nH]c2c1,23.1% (inactive)
6,N#Cc1ccc(C(=O)Nc2nc(-c3cccs3)c(C(=O)C(F)(F)F)s2)cc1,66% (active)
7,COc1ccc(C(=O)NCc2nnc(SCCOc3ccccc3)n2C)cc1,28.6% (inactive)
8,CC1(C)Cc2ccccc2/C(=C/C(=O)c2ccccc2)N1,27.6% (inactive)
9,COc1ccc(NS(=O)(=O)c2ccc(N3CCN(CCO)CC3)c([N+](=O)[O-])c2)cc1,45.5% (active)
10,O=C1/C(=C\c2cccnc2)CN(Cc2ccccc2)C/C1=C\c1cccnc1,19.9% (inactive)
11,Cc1nonc1C1CCCN1C(=O)c1cc(COc2cccc(C(F)(F)F)c2)on1 (configuration not stated),26.7% (inactive)
12,COC(=O)c1ccc(CSc2nnc(N)s2)o1,37.1% (inactive)
13,CC(C)Oc1ccc(CN2CCC(n3nccc3NC(=O)c3cccnc3)CC2)cc1,23.4% (inactive)
14,Cc1ccc(NC(=S)Nc2ccc(F)cc2)cc1,-13.7% (inactive)
15,O=C(Nc1cccc(S(=O)(=O)Nc2ccc(Cl)cc2)c1)c1ccc2c(c1)OCCO2,37.7% (inactive)
16,Cc1c(Cl)c([N+](=O)[O-])nn1Cc1ccc(C(=O)N/N=C\c2cc(Cl)ccc2O)o1,57.9% (active)
17,O=C(NC1CCN(C(=S)Nc2ccc(Cl)cc2)CC1)C1CCCCC1,10.8% (inactive)
18,NC(N)=Nc1nc(-c2ccccc2)c2cc(Cl)ccc2n1,31.6% (inactive)
19,COc1cccc(-n2cc(C(=O)O)c3ccccc3c2=O)c1,22.9% (inactive)
20,O=C(Cn1cc(C(=O)C2CC2)c2ccccc21)Nc1ccccc1Cl,60.3% (active)
21,Cc1cc(C)c(SCCc2ccncc2)c(C)c1,27% (inactive)
